Screens deposited in PubChem BioAssay by National Center for Advancing Translational Sciences (NCATS).
This is a sample that favours compounds with a hit; in the whole collection about 9.4% have one here.
SMN2 splice enh – increases expression of the SMN2 splice variant; Potency, µM (highest dose often 46.1 µM), hits mostly activators; actives 2.8% (n = 210,000); AID 1458; HEK293 SMN2-luciferase splicing reporter, luminescence, 30-36 h; further: nearly all actives have a fitted effect of over 55% in size
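HEK293 cells carry an SMN2 minigene-luciferase reporter in which exon 7 inclusion puts luciferase in frame. Cells were seeded at 2000 cells/well, attached for 10-12 hours, then exposed to compounds for 30-36 hours at 37C before ONE-Glo luminescence.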
Rab9 prom act – activators of Rab9 promoter; Huh7 Rab9 promoter-luciferase reporter, luminescence, 24 h; Potency, µM (doses to about 9.22 µM), most hits filed as activators; actives 2.8% (n = 320,000); AID 485297; further: nearly all actives have a fitted effect of over 60% in size
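Using Huh7 cells stably transfected with Rab9 promoter–luciferase, compounds were incubated 24 h at 37 °C, 5% CO2; luciferase luminescence was read 10 min after reagent addition.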
NPC1 prom act – activates the NPC1 promoter. actives 2.4% (n = 320,000). AID 485313. Potency, µM (top dose mostly 9.22 µM), hits mostly activators. Huh7 NPC1 promoter luciferase reporter, 24 h; further: nearly all actives have a fitted effect of over 60% in size
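In 1536-well qHTS, Huh7 cells harboring an NPC1 promoter–luciferase construct received compound for 24 h; activation was quantified by luminescence following luciferase reagent addition.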
ELG1 repair inh – ELG1-dependent DNA repair inhibition; HEK293T ELG1-luciferase reporter, luminescence, 16 h; DNA damage induced by 5-fluorouridine; AID 504467; Potency, µM (series often up to 46.1 µM), usual class: inhibitors; actives 2.3% (n = 330,000); further: nearly all actives have a fitted effect of over 55% in size
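Cells (2,000 per well) received 5-fluorouridine plus test compound or DMSO and were incubated 16 hr at 37 °C, 5% CO2. Luciferase activity was read by luminescence 30 min after ONE-Glo addition; signal suppression marked inhibition of damage-induced ELG1 function.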
ELG1 genotox – genotoxicity induction in ELG1-luciferase HEK293T cells. actives 1.3% (n = 330,000). HEK293T ELG1-luciferase reporter, luminescence, 16 h. AID 504466. Potency, µM (titrated, usually from 46 µM), usual class: activators; further: nearly all actives have a fitted effect of over 60% in size
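Reporter readout depends on ELG1 protein level, which increases with genetic stress. After 16 hr compound exposure at 37 °C, luciferase activity was quantified using ONE-Glo.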
FLuc counter – firefly luciferase modulation, counter-screen for miR-21 project; P08659; purified FLuc, Km substrates, luminescence inhibition; Potency, µM (series often up to 57.5 µM), usual class: inhibitors; actives 6.9% (n = 360,000); AID 588342; further: nearly all actives have a fitted effect of over 55% in size
Target sequence (P08659 whole entry, looked up): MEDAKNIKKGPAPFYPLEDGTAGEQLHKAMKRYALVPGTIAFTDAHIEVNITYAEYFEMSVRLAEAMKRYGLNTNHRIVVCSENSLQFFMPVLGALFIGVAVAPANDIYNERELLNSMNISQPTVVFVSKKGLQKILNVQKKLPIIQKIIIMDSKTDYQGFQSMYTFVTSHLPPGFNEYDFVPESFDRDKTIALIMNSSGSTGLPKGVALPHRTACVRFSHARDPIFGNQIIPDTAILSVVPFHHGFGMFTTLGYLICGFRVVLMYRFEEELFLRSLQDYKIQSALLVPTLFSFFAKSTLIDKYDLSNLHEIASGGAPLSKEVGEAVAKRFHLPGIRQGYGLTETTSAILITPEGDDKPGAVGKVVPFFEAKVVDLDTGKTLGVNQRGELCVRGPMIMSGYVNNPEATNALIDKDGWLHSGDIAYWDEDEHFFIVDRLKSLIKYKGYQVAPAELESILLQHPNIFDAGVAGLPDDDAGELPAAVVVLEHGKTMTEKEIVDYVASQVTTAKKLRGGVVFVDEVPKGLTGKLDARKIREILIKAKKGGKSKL
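Biochemical qHTS of compounds, final roughly 60 µM downward over six points, against 10 nM purified firefly luciferase using Km concentrations of substrates (10 uM D-luciferin, 10 uM ATP) in Tris acetate pH 7.5 buffer; luminescence output.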
Numbers stand for hits; . = inactive; ? = inconclusive; / = no result shown; [ ] = dose if it differs, or a comment. The call rests on the fitted dose curve; in most records, active means well fitted curve in the direction sought with a large enough effect; inconclusive means small, poorly fitted or top-dose-only effect, or another doubt; inactive means no such curve, though single readings can be large; an effect the other way counts as inactive or inconclusive.

SMILES	SMN2 splice enh	Rab9 prom act	NPC1 prom act	ELG1 repair inh	ELG1 genotox	FLuc counter
COc1ccccc1NC(=O)COC(=O)C1CC2CCCC(C1)C2=O (stereo not given)	/	/	/	.	.	/
Cc1ccc2c(Cl)c(C)c(N3CCCC3)nc2n1	.	.	.	.	.	16.9µM
O=C(NC(=S)Nc1nc2ccccc2s1)c1cccs1	2µM	3.5µM	?	?	?	1.1µM
C=CCn1c(SCC(=O)NNC(=S)Nc2ccccc2)nnc1-c1ccccc1	/	.	.	.	.	.
Nc1c(-c2cccs2)cnn1-c1nc(-c2ccc(Cl)cc2Cl)cs1	.	.	.	.	.	?
O=c1[nH]c(-c2ccccc2O)nc2ccccc12	.	/	/	/	/	/
Cc1cccc(C)c1OCc1nc2ccccc2[nH]1	.	.	.	.	.	?
O=C(Nc1cccc(-c2cn3c(n2)SCC3)c1)c1ccc2ccccc2n1	13µM	0.4µM	0.28µM	?	?	3µM
Cc1ncc(CN2CCC(C(=O)Nc3ccc(-n4cccn4)cc3)CC2)s1	/	.	.	.	.	.
Sc1oc(-c2ccccc2)cc1C=Nc1ccccc1	.	.	.	?	11.6µM	2.13µM
Cc1ccccc1-c1nnc(SCC#N)o1	/	.	.	.	.	.
Cc1ccc(NC(=O)C2CCCN(c3ncnc4c3nc3n4CCCCC3)C2)c(Br)c1 (stereo not given)	/	/	/	/	/	.
COc1ccc2c(c1)-c1ccccc1S(=O)(=O)N2C	.	.	.	.	.	.
COc1ccc(-c2nc(SCC(=O)Nc3ccc4c(c3)OCCO4)c(-c3ccc(C)cc3)[nH]2)cc1OC	.	/	/	/	/	?
Nc1nc2ccc(N3CCOCC3)cc2s1	16µM	2.8µM	?	?	8.2µM	11µM
O=C(O)CCNc1ncnc2nc[nH]c12	.[9.22 µM]	/	/	/	/	/
CCOC(=O)C1(Cc2ccccc2)CCN(Cc2ccc(COC)o2)CC1	/	.	.	.	.	.
O=C(/C=C/c1ccncc1)c1ccc2c(c1)OCCO2	/	.	.	?	.	12µM
COc1cc(/C=N/Nc2ccc(S(N)(=O)=O)cc2[N+](=O)[O-])cc(OC)c1O	/	.	.	9.2µM	.	?
NCCC[C@@H](CC(=O)N[C@@H]1CCCC[C@H]1C(=O)N[C@H](CC(=O)N[C@@H](CCC(=O)O)CC(=O)O)Cc1ccccc1)NC(=O)C[C@H](Cc1c[nH]c2ccccc12)NC(=O)[C@@H]1CNCC[C@H]1N	.	/	/	/	/	/
CCCc1cc(C(=O)Nc2ccc(CC)cc2)no1	/	1.6µM	3.2µM	?	?	4.8µM
O=C(NC1CCCC1)c1cc(-c2ccc(F)cc2)on1	/	1.8µM	1µM	?	4.6µM	4.8µM
C=CCNc1nc(-c2ccc(OC)cc2OC)cs1	?	3.2µM	2.8µM	?	?	12µM
CCCN(C(=O)Nc1cn(CC(C)C)c(=O)c2ccccc12)c1ccc(F)cc1	/	/	/	/	/	.
O=C1CN2CCC1C/C2=C\c1ccnc2c(Cl)cccc12 (stereo not given)	/	.	.	10µM	.	.
SMILES	SMN2 splice enh	Rab9 prom act	NPC1 prom act	ELG1 repair inh	ELG1 genotox	FLuc counter
CCOC(=O)N1CCN(C(=O)C2CCCN(Cc3nc(-c4ccc(Cl)cc4)oc3C)C2)CC1 (stereo not given)	.	.	.	4.61µM	.	.
Cc1cc(N2CCN(C)CC2)nc2ccc(NC(=O)c3ccc(Br)o3)cc12	.	.	?	.	.	15.1µM
COc1ccc(C(=O)COC(=O)c2ccc(NC(=O)c3ccccc3)cc2)cc1	.	.	.	.	.	.
O=C(c1ccc(CS(=O)c2ccccc2Cl)o1)N1CCN(c2cccc(C(F)(F)F)c2)CC1 (stereo not given)	/	/	/	/	/	.
O=c1cc(-c2ccccc2F)oc2ccccc12	13µM	2.2µM	?	?	?	11µM
Cc1oc2c(c1C(=O)Nc1ccc(Cl)cc1F)C1=NCCN1C=N2	/	/	/	/	/	.
Fc1ccc(Nc2nc(SCc3cccc(F)c3)nc3ccccc23)cc1	/	/	/	/	/	.
